TNF death inh = inhibitors of TNF-alpha induced necroptosis in Jurkat FADD-/- cells. 0.068% of 220,000 active. activation (protection from cell death), % at 10 µM. Jurkat FADD-/- TNF necroptosis rescue, ATP luminescence, 24 h; 0 = TNF only, 100 = no-TNF cells. AID 463075;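 active = activation, meaning protection from cell death, of at least 50% relative to plate controls; inactive = activation below 50%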;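 also: necroptosis triggered by 40 ng/mL TNF-alpha added together with compound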
m-calpain inh = blocks pig calpain II enzyme activity; purified calpain II, fluorogenic peptide substrate, 30 min; inhibition, % at 16 µM; 0.37% of 220,000 active; AID 1236;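 active = inhibition above about 50%, limit read from the data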
Mcl1 Bid PPI = Mcl-1/Bid interaction inhibition; Q07820; TR-FRET Mcl-1/Bid-Dy647 peptide binding, 1536-well; inhibition, % at 21.7 µM; 0.97% of 220,000 active; AID 1021;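 active = compounds that cut the binding signal by more than half at the single screening dose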;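 also: His-tagged Mcl-1 with europium anti-His antibody binding Bid BH3 peptide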
Target sequence (Q07820 whole entry, looked up): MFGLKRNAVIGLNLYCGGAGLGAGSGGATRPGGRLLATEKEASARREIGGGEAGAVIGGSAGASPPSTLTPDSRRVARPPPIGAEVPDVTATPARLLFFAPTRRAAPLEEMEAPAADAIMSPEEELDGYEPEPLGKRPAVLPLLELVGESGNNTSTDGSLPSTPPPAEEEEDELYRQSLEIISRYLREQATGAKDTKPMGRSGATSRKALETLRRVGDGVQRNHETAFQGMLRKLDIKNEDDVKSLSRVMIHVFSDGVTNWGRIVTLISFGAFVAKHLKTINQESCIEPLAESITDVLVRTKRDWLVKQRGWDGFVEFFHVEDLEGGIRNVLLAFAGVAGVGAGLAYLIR
Mcl1 Noxa PPI = disrupts binding of human Mcl-1 to Noxa peptide. Q07820. TR-FRET Mcl-1/Noxa peptide binding, 2 h. inhibition, % at 21.7 µM. 1.5% of 220,000 active;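 active = compounds that cut the protein-peptide binding signal by more than 50% relative to plate controls in a single-dose test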;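 also: His-tagged Mcl-1 with rhodamine Noxa BH3 peptide and terbium anti-His antibody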
Mcl-1 Bim block = disrupts Bim peptide binding to human Mcl-1; Q07820; Bead-based flow cytometry, Bim peptide-Mcl-1 binding; inhibition, % at 10 µM; 0.1% of 190,000 active; in the data active = inhibition above about 40%
zVAD death inh = blocks zVAD induced death of L929 cells. L929 zVAD necroptosis rescue, ATP luminescence, 24 h; with zVAD 60 µM. viability rescue, % at 10 µM. 0.38% of 220,000 active;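 active = activation, scaled between plate controls, above about 75%, limit read from the data; inactive = activation under that limit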
zVAD necrop conf = confirmed blocker of zVAD induced death in L929 cells; shares compounds with zVAD death inh; L929 zVAD-induced necroptosis rescue, ATP luminescence, 24 h; activation (protection from necroptosis), % at 10 µM; 16% of 760 active;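 active = mean protection from necroptosis of at least 50% over duplicate tests; inactive = mean protection below 50%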
Numbers stand for hits; i = inactive; nt = no result given. Most compounds without a hit are left out; they make up all but 2.8% or so of the library.

SMILES | TNF death inh | m-calpain inh | Mcl1 Bid PPI | Mcl1 Noxa PPI | Mcl-1 Bim block | zVAD death inh | zVAD necrop conf
CNS(=O)(=O)c1ccc2nc(NC(=O)/C=C/c3ccco3)sc2c1 | i | i | i | i | i | 76 | i
CN1CCN(c2ccc(-c3ccnn3C(=O)Nc3cccc(C(F)(F)F)c3)cc2)CC1 | i | i | i | i | i | 84 | 51
CC1=CCC(C(=O)O)C(C(=O)Nc2ccc(-c3nc4ccc(C)cc4s3)cc2)C1 (centres undefined) | i | i | i | i | nt | i | nt
O=[N+]([O-])c1ccc(O)c(/C=N/Nc2ccc(Cl)nn2)c1 | i | i | i | 79 | i | i | nt
c1ccc(Nc2ccccn2)cc1 | i | i | i | i | i | i | nt
O=C(CC1S/C(=N/N=C/c2ccco2)NC1=O)Nc1ccccc1 (centres undefined) | i | i | i | i | i | i | nt
COc1ccc(CNC(C)C2COc3ccccc3O2)c(OC)c1 (centres undefined) | i | i | i | i | i | i | nt
CC(=O)c1cnc2cc(-c3ccccc3)nn2c1C | i | i | i | i | i | 82 | i
O=c1[nH]c2ccccc2nc1-c1ccc(Cl)cc1 | i | i | i | i | nt | 76 | i
COc1cc(/C=N/NC(=O)C(=O)NCc2ccco2)ccc1O | i | i | i | i | i | i | nt
CC(=O)c1ccc(OCC(=O)Nc2ccc3c(c2)CCC3)cc1 | i | i | i | i | i | 75 | i
COc1ccc(NC(=S)NNC(=S)Nc2cccc(C(F)(F)F)c2)cc1 | i | i | i | i | nt | 77 | i
Cn1c(=O)c2c(nc(NCc3ccc4c(c3)OCO4)n2Cc2ccccc2Cl)n(C)c1=O | i | i | i | i | i | i | nt
CCC(C)(C(=O)NC1CCCC1)N(C(=O)CNC(=O)c1ccccc1)c1c(C)n(C)n(-c2ccccc2)c1=O (centres undefined) | i | i | i | i | i | i | nt
CC(C)C(=O)Nc1nnc(SCC(=O)NCc2ccco2)s1 | i | i | i | i | i | i | nt
Cc1cc(Nc2ccc3c(c2)OCCO3)c2cc(Cl)ccc2n1 | i | i | i | i | i | i | nt
Cc1ccnc(NC(=O)Nc2ccc(Br)cc2Cl)c1 | i | i | i | i | i | 83 | i
O=C(Oc1ccc(-c2cnc3ccccc3n2)cc1)c1ccc(Cl)c([N+](=O)[O-])c1 | i | i | i | nt | i | 87 | i
Cc1ccc(NC(=O)c2ccc(N/N=C/c3cccc(O)c3)c([N+](=O)[O-])c2)cc1 | i | i | i | i | i | i | nt
O=C(Oc1ccc(-c2cnc3ccccc3n2)cc1)c1ccc(Br)o1 | i | i | i | i | i | 85 | i
CCCNC(=S)N1CCC(C(=O)c2ccc3c(c2)OCCO3)CC1 | i | i | i | i | i | i | nt
NC(=O)c1ccc(NC(=O)COC(=O)/C=C/c2ccc3c(c2)OCO3)cc1 | i | i | i | i | nt | i | nt
O=c1cc(-c2ccc(O)c(O)c2)oc2cc(O)cc(O)c12 | i | i | i | 66 | nt | 85 | i
Cc1ccc(-c2nn(-c3ccccc3)cc2NC(=O)CCl)cc1 | i | i | i | i | i | i | nt
O=C(CN1C(=O)NC2(CCSC2)C1=O)NCc1ccccc1 (centres undefined) | i | i | i | i | i | i | nt
SMILES | TNF death inh | m-calpain inh | Mcl1 Bid PPI | Mcl1 Noxa PPI | Mcl-1 Bim block | zVAD death inh | zVAD necrop conf
CC1CC(C)CN(C(=O)CSc2nnc(-c3ccc(F)cc3)o2)C1 (centres undefined) | i | i | i | i | i | 89 | i
COc1ccc(NC(=O)Nc2nnc(C(C)C)s2)cc1 | i | i | i | i | i | 95 | i
Cc1ccccc1CC1(CO)CCCN(C(=O)CCCN2CCCCC2=O)C1 (centres undefined) | i | i | i | i | i | i | nt
COc1cc(CNC(C)(C)CO)ccc1OCC(=O)Nc1ccc(Br)cc1 | i | i | i | i | i | 84 | i
CC(=O)Nc1ccc(C(=O)OCC(=O)NC(=O)NC2CCCCC2)cc1 | i | i | i | i | i | 80 | i
O=C(O)CCC(=O)Nc1ccc(/C=C/C(=O)C2CC2)cc1 | i | i | i | i | i | i | nt
Cc1cc(C)cc(-c2nnc(SCC(=O)N3CCN(C(=O)c4ccco4)CC3)o2)c1 | i | i | i | i | i | 85 | i
COc1ccc(-n2cnc3cc([N+](=O)[O-])ccc32)cc1 | i | i | i | i | i | 79 | i
Cc1ccccc1NC(=O)C(=Cc1ccc(C(=O)O)cc1)C(=O)Nc1ccccc1C | i | i | i | i | i | 79 | i
CCCCN(CC)CCCNC(=O)c1cc2c(=O)n(C)c3ccccc3c2n1C | i | i | i | i | i | 80 | i
Cc1cc(C)n(CCc2nc(-c3cccs3)cs2)n1 | i | i | i | i | i | i | nt
CC(C)OCCCNC(=O)c1cc2c(=O)n(C)c3ccccc3c2n1C | i | i | i | i | i | i | nt
O=C(NC(Cc1ccccc1)C(=O)O)c1ccc(S(=O)(=O)N2CCCC2)cc1 (centres undefined) | i | i | i | i | i | i | nt
CCn1c(CCCc2ccc(OC)c(C)c2)n[nH]c1=S | i | i | i | i | i | i | nt
CC(=O)c1c(C)nn(-c2ccccc2)c1C | i | i | i | i | nt | i | nt
CC(C)CN(C(=O)c1nn(C)c(=O)c2ccccc12)c1nc2ccccc2s1 | i | i | i | i | i | i | nt
FC(F)(F)c1cnc2c(c1)Nc1ccccc1S2 | i | i | i | i | i | 98 | 58
COc1ccc(NC(=O)Nc2cc(C)cc(C)c2)cn1 | i | i | i | i | nt | i | nt
CCN1CCN(Cc2ccc(NC(=O)c3cc(NC(=O)c4ccno4)cc(OC)c3)cc2C(F)(F)F)CC1 | i | i | i | i | nt | 77 | 73
Clc1ccc2[nH]c3c(c2c1)CCc1cn[nH]c1-3 | 90 | i | i | i | i | 101 | 83
CC(=O)/C=C(\C)Nc1ccccc1O | i | i | i | i | nt | 81 | i
Nc1ccc(-n2cnc3cc([N+](=O)[O-])ccc32)cc1 | i | i | i | i | i | 78 | i
C[n+]1cnc(-c2ccccc2)cc1-c1ccccc1 | i | i | i | i | i | i | nt
O=C(Cc1ccc(-n2cnnn2)cc1)NC12CC3CC(CC(C3)C1)C2 | i | i | i | i | i | 86 | i
Cn1c(=NC(=O)c2ccccc2[N+](=O)[O-])sc2cccc(F)c21 | i | i | i | i | nt | i | nt
SMILES | TNF death inh | m-calpain inh | Mcl1 Bid PPI | Mcl1 Noxa PPI | Mcl-1 Bim block | zVAD death inh | zVAD necrop conf
COc1ccc(S(=O)(=O)N(C)CC(=O)Nc2cccc(C(C)=O)c2)cc1Cl | i | i | i | i | i | i | nt
Cc1ccc(N2CC(=O)Nc3c(oc4nc(-c5ccccc5)cc(C)c34)C2=O)cc1 | i | i | i | i | nt | i | nt
O=C(Nc1ccc(S(=O)(=O)NC2=NCCCCC2)cc1)c1ccc2ccccc2n1 | i | i | i | i | i | i | nt
CCCS(=O)(=O)c1ccc(COC(=O)c2ccc(NC(C)=O)cc2)cc1 | i | i | i | i | i | 79 | i
CCCCCNc1nc2sc3c(c2c(=O)n1-c1cccc(Cl)c1)CCN(C)C3 | i | i | i | i | nt | i | nt
O=C(Oc1ccc(-c2cnc3ccccc3n2)cc1)c1cccc([N+](=O)[O-])c1 | i | i | i | i | i | 94 | i
NC(=S)NNc1c(F)c(F)c(F)c(F)c1F | i | i | i | i | i | i | nt
Cc1ccc(NC(=O)Nc2cnccn2)cc1Cl | i | i | i | i | i | 80 | i
Cn1c(C(=O)NCCCN2CCOCC2)cc2c(=O)n(C)c3ccccc3c21 | i | i | i | i | i | i | nt

Screening results from PubChem BioAssay.
